Records with an inconclusive call do not appear. Unless noted, calls follow the shape of the dose curve; as a rule, active = well fitted curve in either direction with a large enough effect (not every such curve was filed as active); inconclusive = small, poorly fitted or top-dose-only effect, or another doubt; inactive = flat fitted curve, though single readings scatter.
Columns and labels:
[1] = NFAT Signaling Pathway (AID 444); details: Jurkat NFAT-bla M1, carbachol, beta-lactamase ratio, 5 h; at 17.2 µM (top of the series) unless noted;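 also: carbachol stimulus at about its EC50 of 1 µM final; % is scaled to controls: 0 for no effect and ±100 for the full control effect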
Method in brief: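 Jurkat cells with NFAT-driven β-lactamase reporter and co-expressed M1 receptor, stimulated with carbachol (final 1 uM, ~EC50), compound titration, 5 h at 37 °C. CCF4 loaded 1 h at RT; 460/530 nm ratio gave %activity and AC50.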

[2] = Stat Signaling Pathway (AID 446); details: ME-180 (cervical carcinoma) SIE beta-lactamase reporter, IL-6 stimulated, 5 h; at 17.2 µM (top of the series) unless noted;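 also: ME-180 cervical cancer cells given 40 pM IL-6 alongside compound; SIE-controlled beta-lactamase reporter measured as 460/530 nm FRET emission ratio; % is scaled to controls: 0 for no effect and ±100 for the full control effect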
Method in brief: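 FRET read-out (405 nm excitation, 460/530 nm emission) of a beta-lactamase reporter under a STAT-inducible element in ME-180 cervical carcinoma cells. Cells with compound receive 40 pM IL-6 for 5 h. Values are normalised to AC90 stimulation and AC90 JAK-inhibitor controls.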

[3] = target: Glucocorticoid receptor (Homo sapiens) (UniProt P04150); assay: GR-GFP Redistribution (AID 450;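 active = compounds whose dose series gives a full or clear partial fitted curve of increased nuclear translocation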; also: potency is read from the fitted curve at half-maximal effect)
Chain of Glucocorticoid receptor (Homo sapiens) (P04150 whole entry, looked up): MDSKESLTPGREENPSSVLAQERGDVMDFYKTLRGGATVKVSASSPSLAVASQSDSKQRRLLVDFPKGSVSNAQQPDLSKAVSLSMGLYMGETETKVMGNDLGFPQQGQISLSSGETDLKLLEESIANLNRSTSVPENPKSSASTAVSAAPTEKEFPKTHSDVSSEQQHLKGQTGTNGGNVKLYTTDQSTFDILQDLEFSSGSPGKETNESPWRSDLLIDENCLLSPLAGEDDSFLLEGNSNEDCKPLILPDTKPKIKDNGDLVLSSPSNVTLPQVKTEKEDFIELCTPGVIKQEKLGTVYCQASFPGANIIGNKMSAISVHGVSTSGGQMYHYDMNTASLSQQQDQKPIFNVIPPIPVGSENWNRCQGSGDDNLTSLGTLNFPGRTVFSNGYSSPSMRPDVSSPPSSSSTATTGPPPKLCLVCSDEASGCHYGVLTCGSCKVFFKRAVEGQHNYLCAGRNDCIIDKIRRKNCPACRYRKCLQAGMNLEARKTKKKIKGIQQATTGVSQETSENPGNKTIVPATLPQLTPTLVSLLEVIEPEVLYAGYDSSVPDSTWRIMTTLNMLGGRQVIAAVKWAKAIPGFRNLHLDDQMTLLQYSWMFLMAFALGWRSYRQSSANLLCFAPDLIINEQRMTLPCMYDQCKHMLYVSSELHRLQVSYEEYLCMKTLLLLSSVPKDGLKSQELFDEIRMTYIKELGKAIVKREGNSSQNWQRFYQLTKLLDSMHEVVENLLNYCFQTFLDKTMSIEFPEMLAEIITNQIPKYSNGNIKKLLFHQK

N#CC(C(=O)Nc1ccc(Cl)c(Cl)c1)=C1Nc2ccccc2N1
inactive: activity change, negative = inhibition [1] -3.6% | activity, negative = inhibition [2] -4.82% | Potency [3] > 20.6 µM

COCCOC(=O)c1c(C)oc2ccc(OC(=O)COc3c(F)c(F)c(F)c(F)c3F)cc12
inactive: activity change, negative = inhibition [1] -2.9% | activity, negative = inhibition [2] 1.17% | Potency [3] > 20.6 µM

Clc1ccc(-n2ncc3c(NCc4ccccn4)ncnc32)cc1
inactive: activity change, negative = inhibition [1] -18.5% | activity, negative = inhibition [2] -20.2% | Potency [3] > 20.6 µM

CCOC(=O)C1CCN(c2nc3ccccc3nc2C(C#N)C(=O)OC(C)C)CC1 (stereo unspecified)
inactive: activity change, negative = inhibition [1] 8.02% | activity, negative = inhibition [2] -8.74% | Potency [3] > 20.6 µM

N#Cc1nc(-c2cccs2)oc1NCc1ccccc1Cl
inactive: activity change, negative = inhibition [1] -29.4% | activity, negative = inhibition [2] -12.6% | Potency [3] > 20.6 µM

CCOC(=O)c1[nH]c2ccc(OC)cc2c1NC(=O)CN1CCN(c2ccccn2)CC1
inactive: activity change, negative = inhibition [1] -9.84% | activity, negative = inhibition [2] -2.44% | Potency [3] > 20.6 µM

COc1ccc(CC(=O)Nc2cccc(-c3nnc(-c4ccco4)o3)c2)cc1
inactive: activity change, negative = inhibition [1] 29.9% | activity, negative = inhibition [2] -27.7% | Potency [3] > 20.6 µM

COC(=O)c1ccc(-c2sc3nc(N4CCOCC4)c4c(c3c2N)CCCC4)o1
inactive: activity change, negative = inhibition [1] -5.04% | activity, negative = inhibition [2] -5.83% | Potency [3] > 20.6 µM

Cc1ccc(-c2nnc(-c3ccccc3)o2)cc1Br
inactive: activity change, negative = inhibition [1] -13.3% | activity, negative = inhibition [2] 27.2% | Potency [3] > 20.6 µM

COc1cccc(OC)c1OCC(C)CNCC1CCCO1 (stereo unspecified)
inactive: activity change, negative = inhibition [1] -18.8% | activity, negative = inhibition [2] 10.2% | Potency [3] > 20.6 µM

C=CCn1c(=S)[nH]c2nc3c(cc2c1=O)COC(C)(C)C3
inactive: activity change, negative = inhibition [1] 5.11% | activity, negative = inhibition [2] 3.02% | Potency [3] > 20.6 µM

CCNCc1cc2cc(C)ccc2[nH]c1=O
inactive: activity change, negative = inhibition [1] -15.2% | activity, negative = inhibition [2] 2.05% | Potency [3] > 20.6 µM

Cn1c2ccccc2c2nn(-c3ccccc3)c(=O)cc21
inactive: activity change, negative = inhibition [1] 2.73% | activity, negative = inhibition [2] 6.09% | Potency [3] > 20.6 µM

O=C(O)C1CC=CCC1C(=O)N1CCN(c2nc(-c3ccccc3)c3ccccc3n2)CC1 (stereo unspecified)
inactive: activity change, negative = inhibition [1] -12% | activity, negative = inhibition [2] 9.49% | Potency [3] > 20.6 µM

CCCc1[nH]nc2c1C(c1c(C)nn(-c3ccccc3)c1Cl)C(C#N)=C(N)O2 (stereo unspecified)
inactive: activity change, negative = inhibition [1] 14.9% | activity, negative = inhibition [2] -29.6% | Potency [3] > 20.6 µM

Cc1cc(C)c(C#N)c(SCC(=O)N2CCN(Cc3ccccc3)CC2)n1
inactive: activity change, negative = inhibition [1] -24.4% | activity, negative = inhibition [2] 11.8% | Potency [3] > 20.6 µM

Cc1nc2sc3c(c2c(=O)o1)CC(C)(C)OC3
inactive: activity change, negative = inhibition [1] -10.1% | activity, negative = inhibition [2] -8.31% | Potency [3] > 20.6 µM

Nc1c(Br)cc2oc(-c3ccccc3)nc2c1Br
inactive: activity change, negative = inhibition [1] 4.7% | activity, negative = inhibition [2] 14.6% | Potency [3] > 20.6 µM

CN1CCc2c(C#N)c(N3CCCCC3)nc(NCc3ccccc3)c2C1
inactive: activity change, negative = inhibition [1] -7.69% | activity, negative = inhibition [2] -16.2% | Potency [3] > 20.6 µM

COC(=O)c1sc(NC(=O)c2oc3ccccc3c2C)nc1C
inactive: activity change, negative = inhibition [1] -8% | activity, negative = inhibition [2] 18.1% | Potency [3] > 20.6 µM

CCOc1ccc(S(=O)(=O)N(C)CCO)cc1-c1nc2c(C(C)(C)C)nn(C)c2c(=O)[nH]1
inactive: activity change, negative = inhibition [1] 6.99% | activity, negative = inhibition [2] -3.41% | Potency [3] > 20.6 µM

CCOC(=O)C1=C(C)N=C2SC(C)C(=O)N2C1c1ccc(C(=O)OC)cc1 (stereo unspecified)
inactive: activity change, negative = inhibition [1] -15.8% | activity, negative = inhibition [2] -8.28% | Potency [3] > 20.6 µM

NC(=O)CSc1nnc2n(-c3ccccc3)c(=O)c3c4c(sc3n12)CCCCC4
inactive: activity change, negative = inhibition [1] -30% | activity, negative = inhibition [2] 9.67% | Potency [3] > 20.6 µM

COC(=O)c1ccn(C(=O)c2ccc(Cl)cc2)n1
inactive: activity change, negative = inhibition [1] -8.81% | activity, negative = inhibition [2] -10.2% | Potency [3] > 20.6 µM

Cc1cccc(N2CN=c3s/c(=C\c4ccncc4)c(=O)n3C2)c1
inactive: activity change, negative = inhibition [1] -17.2% | activity, negative = inhibition [2] -0.937% | Potency [3] > 20.6 µM

C=CCOC(=O)C1=C(C)NC(SCC(=O)N(CC)CC)=C(C#N)C1c1ccccc1 (stereo unspecified)
inactive: activity change, negative = inhibition [1] 2.35% | activity, negative = inhibition [2] -2.74% | Potency [3] > 20.6 µM

c1ccc(N2CCN(c3nc(-c4ccccn4)nc4ccccc34)CC2)cc1
inactive: activity change, negative = inhibition [1] 0.815% | activity, negative = inhibition [2] -14.9% | Potency [3] > 20.6 µM

O=C(c1ccc2c3c(cccc13)C(=O)N(O)C2=O)N1CCCCC1
inactive: activity change, negative = inhibition [1] 0.433% | activity, negative = inhibition [2] 22.1% | Potency [3] > 20.6 µM

Cc1ccc(-n2ncc3c(NCc4cccnc4)ncnc32)c(C)c1
inactive: activity change, negative = inhibition [1] -27.9% | activity, negative = inhibition [2] -18.9% | Potency [3] > 20.6 µM

N#Cc1nc(-c2cccs2)oc1NCc1ccccc1
inactive: activity change, negative = inhibition [1] -20.6% | activity, negative = inhibition [2] -1.04% | Potency [3] > 20.6 µM

Cc1ccc(OCC(O)CNS(=O)(=O)c2ccccc2C(=O)O)cc1 (stereo unspecified)
inactive: activity change, negative = inhibition [1] 6.08% | activity, negative = inhibition [2] 4% | Potency [3] > 20.6 µM

CC1(C(=O)O)CCC(C(=O)NC2CCCCCC2)C1(C)C (stereo unspecified)
inactive: activity change, negative = inhibition [1] -7.92% | activity, negative = inhibition [2] 10.5% | Potency [3] > 20.6 µM

From PubChem BioAssay (NCATS)
